SMILES strings stand for the structures. Screen size: about 87,000 compounds; about 360 (0.41%) were called active. No stated cut-off is given here; in the data, active means cytotoxicity above about 50%; inactive means the rest. This excerpt belongs to a sample that is enriched for actives.

A short description of the assay: HT1080 cell viability loss – fluorescence readout (AID 620).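 Further: cells exposed to compound overnight then 4 h with Alamar Blue; 0% = vehicle DMSO and 100% = killing control.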 The conditions noted are these: at 10 µM, active compounds read high.
On to `CN(C(=O)c1cc2n(n1)C(C(F)(F)F)CC(c1ccco1)N2)c1ccc(OC(F)(F)F)cc1` (stereo not drawn), for which the cytotoxicity is -1.6% (inactive). With `CCn1c(-c2ccco2)nc2ccccc21`, the cytotoxicity was 6.1% (inactive). In the case of `COc1ccc(C(=O)SC2=NCCS2)cc1`, the cytotoxicity was -11.1% (inactive). As to `Cc1nn(Cc2ccc(F)cc2)c(C)c1NC(=O)c1cnn2c1NC(c1cccs1)CC2C(F)(F)F` (stereo not drawn), the cytotoxicity is 11% (inactive). With `Nc1ccc(C(=O)N2CCCC2)cc1`, the cytotoxicity was 13% (inactive). In the case of `O=S(=O)(c1ccccc1C(F)(F)F)N1CCC(n2cnc3ccccc32)CC1`, the cytotoxicity is -0.9% (inactive). For `CCOc1ccc(NC(=O)c2cnccn2)cc1`, the cytotoxicity is -17% (inactive). Regarding `CCOC(=O)c1[nH]c(C)c(C(=O)Nc2ccc(C)cc2C)c1C`, the cytotoxicity is 52.7% (active). Turning to `CC(C)CCOc1ccc(C(=O)O)cc1`, the cytotoxicity was -1.4% (inactive). Turning to `CCCCOc1ccc(C(=O)N2CC(C)OC(C)C2)cc1` (stereo not drawn), the cytotoxicity was -6.4% (inactive). `O=C(Nc1cccc(-c2cc3ccccc3oc2=O)c1)c1ccc(Br)o1`: the cytotoxicity is -1.6% (inactive). On to `CCCOc1c(OC)cccc1C1CC(=O)Nc2cc3c(cc21)OCO3` (stereo not drawn), for which the cytotoxicity is -2.6% (inactive). As for `COc1ccccc1-n1cnc2cc(NCc3ccco3)ccc21`, the cytotoxicity was 59.5% (active). For `Cc1csc(NC(=O)c2cc3c(s2)CCCCC3)n1`, the cytotoxicity was -7.3% (inactive).

With `Cc1cc(NC(=O)CCCSc2nc(-c3ccco3)cc(C(F)(F)F)n2)no1`, the cytotoxicity is 2.7% (inactive).

As to `CCCCCCCCCC(=O)OCC(O)CO` (stereo not drawn), the cytotoxicity is -10.7% (inactive). For the compound `Cc1ccc2c(c1)c1c3n2CCN(C(=O)Cn2c(-c4ccccc4)noc2=O)C3CCC1` (stereo not drawn), the cytotoxicity was 4.8% (inactive). In the case of `Cc1cc(C)n(/N=C\c2c(O)ccc3ccccc23)c(=O)c1C(N)=O`, the cytotoxicity is 0% (inactive).

For `CCOC(=O)c1c(C)sc2c1N(C(=O)CN(CC)CC)c1cc(Cl)ccc1S2`, the cytotoxicity was 6.5% (inactive).

For `CC(C)=CCC/C(C)=C/CCC(C)NCCN1CCNCC1` (stereo not drawn), the cytotoxicity is 6.9% (inactive).

Turning to `COc1ccccc1/C=N/n1c(C)nnc1-n1nc(C)cc1C`, the cytotoxicity was 9.8% (inactive).

With `O=C(Nc1ccc(N2CCOCC2)c(Cl)c1)c1ccc(F)cc1`, the cytotoxicity is 56.2% (active). In the case of `COC(=O)c1ccc(OC(=O)c2ccc(OCc3c(C)noc3C)c(OC)c2)cc1`, the cytotoxicity is -2% (inactive). Under `O=c1[nH]c2ccccc2nc1N1CCOCC1` stands -5% (inactive); under `Cc1ccc(S(=O)(=O)Nc2ccnc3ccccc23)cc1`, 5.4% (inactive); under `CCOC(=O)c1cn(CC(=O)Nc2ccc(C)cc2)nn1`, -1.5% (inactive).

For the compound `COC(=O)[C@H](C)NC(=O)Nc1ccc(S(N)(=O)=O)cc1`, the cytotoxicity was -17.4% (inactive).

For `CCN(CC)CC(=O)c1c[nH]c2ccccc12`, the cytotoxicity was 3.6% (inactive). As to `CCCC1=Nc2cc(C(=O)NCCCOCC)ccc2Sc2ccccc21`, the cytotoxicity is 63.8% (active). Take `Brc1ccc(C2=Nn3c(nnc3-c3n[nH]c4c3CCC4)SC2)cc1`: the cytotoxicity is 56.3% (active).

On to `Cc1ccc(Nc2cc(C)nn2-c2nc(C)cc(C)n2)cc1`, for which the cytotoxicity is -13.7% (inactive).

Take `COc1cccc(-c2nnc(SCC(N)=O)n2-c2ccc(Cl)cc2)c1`: the cytotoxicity is -0.4% (inactive). Take `COc1ccc(N2CCN(C(=O)c3ccc(CS(=O)(=O)c4ccc(OC)cc4)o3)CC2)cc1`: the cytotoxicity was -8.4% (inactive). Under `CC1CCCCC1NC(=O)CCn1c(=O)oc2ccccc21` (stereo not drawn) stands -4% (inactive); under `CCOC(=O)Nc1cccc(Nc2ccccc2)c1`, -3.2% (inactive); under `O=C(NCc1cccs1)C1CC(c2ccccc2O)=NO1` (stereo not drawn), -1.4% (inactive). Under `CCCCNC(=O)c1cc2c(=O)n3cccc(C)c3nc2n(Cc2ccncc2)c1=N` stands 54.1% (active); under `Cc1ccc(-c2noc(-c3ccccc3C(=O)N3CCOCC3)n2)cc1`, -2.2% (inactive); under `Cn1c(=O)c2c(nc(Br)n2CC(=O)c2cccs2)n(C)c1=O`, -2.7% (inactive). As to `CCOC(=O)c1c(C)sc2c1N(C(C)=O)c1cc(Cl)ccc1S2`, the cytotoxicity is 17.6% (inactive). As for `N=c1n(CCN2CCOCC2)c2ccccc2n1CC(=O)c1ccc(Cl)c(Cl)c1`, the cytotoxicity is 80.5% (active). With `COc1ccccc1-c1nnc2n1N=C(c1ccc(O)c(O)c1)CS2`, the cytotoxicity was 48% (inactive). On to `COC(=O)N1[C@H](C)C=C[C@]1(Cc1ccccc1)C(=O)O`, for which the cytotoxicity was 90.8% (active). Consider `Fc1ccc(-c2nnc(CN3CCN(c4ncc(C(F)(F)F)cc4Cl)CC3)o2)cc1`, for which the cytotoxicity was -2.5% (inactive). Consider `COCC(=O)Nc1c(C(=O)Nc2ccccc2OC)oc2ccccc12`, for which the cytotoxicity was -17.1% (inactive).

Regarding `O=C(Nc1ccccc1N1CCCCC1)c1ncoc1-c1ccc(F)cc1`, the cytotoxicity was -6.7% (inactive). Consider `CNS(=O)(=O)c1ccc(Oc2ccc(S(=O)(=O)NC)cc2)cc1`, for which the cytotoxicity is -5.5% (inactive). Turning to `COC(=O)C1=C(C)NC2=C(C(=O)CC(c3cccs3)C2)C1c1ccsc1` (stereo not drawn), the cytotoxicity is 16.3% (inactive). For the compound `CCCCCCc1ccc(-c2ncc(N)cn2)cc1`, the cytotoxicity is 97.1% (active).

Consider `CC1C(=O)CCN(C(C)C)C1C` (stereo not drawn), for which the cytotoxicity is -13.7% (inactive). Under `C=CCn1c(SCc2c(C)noc2C)nc2cc(C(=O)O)ccc2c1=O` stands 25.6% (inactive). Under `CCOC(=O)c1c(C)oc2c(F)c(F)c(F)c(F)c2c1=O` stands 96.5% (active); under `Cc1cc(C)c2nc(SCC(=O)N3CCCCC3)c(C#N)cc2c1`, -0.9% (inactive). In the case of `CCCS(=O)(=O)c1nnnn1-c1cccc(OC)c1`, the cytotoxicity was 66.7% (active). With `CN(C)CC(=O)c1c[nH]c2ccccc12`, the cytotoxicity is -5.2% (inactive). Turning to `Cc1ccc2[nH]c(=O)c(CN(Cc3ccco3)C(=O)c3cccs3)cc2c1`, the cytotoxicity is 4.9% (inactive).

As to `Cc1c(C(=O)N2CCOCC2)[nH]c2c1C(=O)CC(c1ccccc1Cl)C2` (stereo not drawn), the cytotoxicity was 34.2% (inactive).

Take `CCn1c(SCC(=O)c2ccc(NS(=O)(=O)c3ccccc3)cc2)nnc1-c1cccs1`: the cytotoxicity was -0.1% (inactive).

Turning to `COc1cc(NC(=O)CN2C(=O)NC(C)(CC(C)C)C2=O)cc(OC)c1` (stereo not drawn), the cytotoxicity was -7.9% (inactive). As to `O=C(Nc1cc(C(F)(F)F)ccc1N1CCOCC1)c1c(F)c(F)c(F)c(F)c1F`, the cytotoxicity is 1.3% (inactive). Regarding `Cc1ccc(NC(=O)N(CCCN2CCOCC2)Cc2cc3cc4c(cc3[nH]c2=O)OCO4)cc1`, the cytotoxicity is -5.1% (inactive). Under `O=C1CCc2cc(S(=O)(=O)N3CCCC3C(=O)N3CCN(c4ccccc4)CC3)ccc2N1` (stereo not drawn) stands -3.8% (inactive). With `CCN(CC)c1ccc(-c2nn3c(-c4cccnc4)nnc3s2)cc1`, the cytotoxicity is 2.9% (inactive). Consider `Nc1nc(SCc2ccc(Cl)cc2)ns1`, for which the cytotoxicity is -0.5% (inactive). For the compound `Cc1ccc(NC2=C/C(=N\S(=O)(=O)c3cccs3)c3ccccc3C2=O)c(C)c1`, the cytotoxicity is 61.6% (active). Consider `COC(=O)C1=C(COc2ccccc2)NC(=O)NC1c1ccc2ccccc2c1` (stereo not drawn), for which the cytotoxicity is -5.7% (inactive). For `COc1ccccc1NC(=O)N(Cc1ccco1)Cc1cc2cccc(C)c2[nH]c1=O`, the cytotoxicity is -8% (inactive). Turning to `Cc1ccc(-c2cc(NC(=O)CCl)n(-c3ccccc3)n2)cc1`, the cytotoxicity was 60.4% (active). Regarding `CCc1ccc(NC(=O)CCn2ccnc2C)cc1`, the cytotoxicity is -7% (inactive). Turning to `COC(=O)c1c(C)oc2c1cc(NS(=O)(=O)c1cccs1)c1ccccc12`, the cytotoxicity is 0.6% (inactive).

Consider `COc1ccc2nc(-n3c(C)ccc3C)sc2c1`, for which the cytotoxicity is -1.1% (inactive). Under `CCCN(C(=O)Cn1ncc2c(=O)oc3ccccc3c21)c1cccc(C)c1` stands -2.3% (inactive). Regarding `COc1ccc(CCn2c(-n3nc(C)cc3C)nc3c2c(=O)[nH]c(=O)n3C)cc1`, the cytotoxicity is 55.6% (active). In the case of `CCOC(=O)CNc1c(-c2ccc(OC)cc2)nc2ccc(Cl)cn12`, the cytotoxicity is 73.3% (active). With `Cc1ccc(-c2noc(CCCN3C(=O)c4ccccc4C3=O)n2)cc1`, the cytotoxicity was -3.5% (inactive). As for `COc1ccc(NC(=O)Nc2ncccc2C)cc1`, the cytotoxicity is 0.5% (inactive).

Regarding `CC(=O)Cc1nsc(NC(=O)C2Cc3ccccc3C(=O)O2)n1` (stereo not drawn), the cytotoxicity was -9.2% (inactive). For the compound `Cc1c(C(=O)OC2CCCCC2)[nH]c2c1C(=O)CC(C)(C)C2`, the cytotoxicity is -1.3% (inactive). As to `O=C(COc1cccc2ccccc12)N1CCN(c2ccccn2)CC1`, the cytotoxicity is -9% (inactive). Take `CSc1nc(NCC(C)C)nc(N2CCOCC2)n1`: the cytotoxicity is 1% (inactive). Consider `COc1ccc(C(N)=O)cc1N`, for which the cytotoxicity is 2.5% (inactive). Turning to `O=C(Cc1n[nH]c(=O)c2ccccc12)OCC(=O)c1ccc2c(c1)OCCO2`, the cytotoxicity is 60.4% (active).

With `CN1C(=O)CSc2ccc(NC(=O)N3CCN(c4ccccn4)CC3)cc21`, the cytotoxicity is -6.2% (inactive). Take `COC(=O)c1ccc(Oc2cc(C)nc(-n3nc(C)cc3C)n2)cc1`: the cytotoxicity is 68.3% (active). Under `O=C(OC(C(=O)NC1CCCC1)c1ccccn1)c1cccs1` (stereo not drawn) stands -10% (inactive); under `Cc1cc(C)cc(OC(=O)N2CCOCC2)c1`, 3.6% (inactive). Take `COCCNC(=O)C(c1cccs1)N(C(=O)Cn1nnc2ccccc21)c1ccccc1` (stereo not drawn): the cytotoxicity was 2.1% (inactive). Under `CCOC(=O)C1=C(N)n2c(s/c(=C\c3ccco3)c2=O)=C(C(=O)OCC)C1c1ccco1` (stereo not drawn) stands 36.1% (inactive); under `COc1cccc(-n2c(Cc3cc(=O)[nH]c(=O)[nH]3)nnc2SCC(=O)N2CCCC2)c1`, 3.9% (inactive); under `OC1CCN(c2c3c(nc4cc(-c5ccc(F)cc5)nn24)CCC3)CC1`, -17.8% (inactive).

In the case of `Cc1cc(C(=O)OCC(=O)NCc2ccco2)c(C)n1-c1ccccc1`, the cytotoxicity was 62.1% (active). As to `Cc1nc(CSc2nc3[nH]ncc3c(=O)n2-c2ccccc2)cs1`, the cytotoxicity was -1.5% (inactive). With `O=c1[nH]c(=O)n([C@H]2C[C@H](O)[C@@H](CO)O2)cc1F`, the cytotoxicity was 58.1% (active). In the case of `CC1(C)CC2CC(C)(CN2C(=O)Cc2ccccc2)C1` (stereo not drawn), the cytotoxicity was -25% (inactive). Take `Cc1cc(NC(=O)C2CC(c3ccc(Cl)cc3)=NO2)no1` (stereo not drawn): the cytotoxicity is -7.6% (inactive). Consider `Cc1cc(NC(=O)CSc2nnc(-c3cccnc3)n2C)no1`, for which the cytotoxicity was -4.9% (inactive). Turning to `COc1ccc(NS(=O)(=O)c2cc(C(=O)O)ccc2C)cc1`, the cytotoxicity was -2.1% (inactive). On to `O=C(NC1CCCCCC1)C1CCN(C(=O)Cc2ccccc2)CC1`, for which the cytotoxicity was 3.1% (inactive).
